Experimental data published in PubChem BioAssay AID1159580 (chemical genetic matrix, 2015).
In all, about 5,500 compounds went through this assay and about 2,000 (36%) were called active. Another 18% or so got no clear call; they are omitted. No stated cut-off is given here; in the data, active means normalized growth mostly below about 0.91 (no sharp cut-off); inconclusive means no clear call, values can overlap the other calls; inactive means mostly above about 0.92. This is one part of the list.

Test: chemical genetic growth profiling, strain panel (AID 1159580);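 further: tested at 20 µM; growth read once vehicle control cultures reached saturation at 30 °C; 1 = growth at the plate median or of vehicle wells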
Details: growth OD

Measured: normalized growth

CC1(C)CC[C@]2(C)CC[C@]3(C)C(=CCC4[C@@]5(C)CC[C@H](O)C(C)(C)C5CC[C@]43C)C2C1 (some centres not stated)
inactive: S. cerevisiae deletion strains, locus YJL187C, strain SWE1, stronger effect = lower value 1 | S. cerevisiae deletion strains, locus YJR066W, strain TOR1, stronger effect = lower value 0.993 | S. cerevisiae deletion strains, locus YKL009W, strain mrt4, stronger effect = lower value 0.988 | S. cerevisiae deletion strains, locus YKL068W, stronger effect = lower value 0.985 | S. cerevisiae deletion strains, locus YKL085W, strain MDH1 (second series), stronger effect = lower value 0.999 | S. cerevisiae deletion strains, locus YKL085W, strain MDH1, stronger effect = lower value 0.999 | S. cerevisiae deletion strains, locus YKL160W, strain elf1, stronger effect = lower value 0.987 | S. cerevisiae deletion strains, locus YKL190W, strain CNB1, stronger effect = lower value 1 | S. cerevisiae deletion strains, locus YKR001C, strain vps1, stronger effect = lower value 0.999 | S. cerevisiae deletion strains, locus YKR026C, strain gcn3, stronger effect = lower value 0.989 | S. cerevisiae deletion strains, locus YKR091W, strain srl3, stronger effect = lower value 0.993 | S. cerevisiae deletion strains, locus YLL001W, strain dnm1, stronger effect = lower value 0.987 | S. cerevisiae deletion strains, locus YLL026W, stronger effect = lower value 0.984 | S. cerevisiae deletion strains, locus YLL041C, strain sdh2, stronger effect = lower value 1.01 | S. cerevisiae deletion strains, locus YLR027C, strain aat2, stronger effect = lower value 0.98 | S. cerevisiae deletion strains, locus YLR039C, strain RIC1, stronger effect = lower value 1.02 | S. cerevisiae deletion strains, locus YLR058C, strain SHM2, stronger effect = lower value 1.01 | S. cerevisiae deletion strains, locus YLR102C, strain apc9, stronger effect = lower value 1.01 | S. cerevisiae deletion strains, locus YLR113W, strain HOG1, stronger effect = lower value 0.977 | S. cerevisiae deletion strains, locus YLR221C, strain rsa3, stronger effect = lower value 0.987 | S. cerevisiae deletion strains, locus YLR258W, strain gsy2, stronger effect = lower value 1.01 | S. cerevisiae deletion strains, locus YLR262C, strain YPT6 (second series), stronger effect = lower value 1.01 | S. cerevisiae deletion strains, locus YLR268W, strain sec22, stronger effect = lower value 1.03 | S. cerevisiae deletion strains, locus YLR320W, strain mms22, stronger effect = lower value 0.994 | S. cerevisiae deletion strains, locus YLR342W, strain FKS1, stronger effect = lower value 0.996 | S. cerevisiae deletion strains, locus YLR357W, strain rsc2, stronger effect = lower value 0.971 | S. cerevisiae deletion strains, locus YLR370C, strain arc18, stronger effect = lower value 0.999 | S. cerevisiae deletion strains, locus YLR371W, strain rom2, stronger effect = lower value 0.973 | S. cerevisiae deletion strains, locus YLR384C, strain iki3, stronger effect = lower value 0.967 | S. cerevisiae deletion strains, locus YLR418C, strain cdc73, stronger effect = lower value 0.994 | S. cerevisiae deletion strains, locus YML016C, strain PPZ1, stronger effect = lower value 1.01 | S. cerevisiae deletion strains, locus YML032C, strain rad52, stronger effect = lower value 0.991 | S. cerevisiae deletion strains, locus YML120C, strain ndi1, stronger effect = lower value 0.979 | S. cerevisiae deletion strains, locus YML124C, strain tub3, stronger effect = lower value 0.984 | S. cerevisiae deletion strains, locus YMR058W, strain fet3, stronger effect = lower value 0.988 | S. cerevisiae deletion strains, locus YMR078C, strain ctf18, stronger effect = lower value 0.994 | S. cerevisiae deletion strains, locus YMR125W, strain sto1, stronger effect = lower value 0.994 | S. cerevisiae deletion strains, locus YMR129W, stronger effect = lower value 0.991 | S. cerevisiae deletion strains, locus YMR205C, strain PFK2, stronger effect = lower value 1.01 | S. cerevisiae deletion strains, locus YMR223W, strain ubp8, stronger effect = lower value 0.992 | S. cerevisiae deletion strains, locus YMR231W, strain pep5, stronger effect = lower value 0.997 | S. cerevisiae deletion strains, locus YMR263W, strain SAP30, stronger effect = lower value 0.979 | S. cerevisiae deletion strains, locus YMR307W, strain GAS1, stronger effect = lower value 1.06 | S. cerevisiae deletion strains, locus YNL067W, strain RPL9B, stronger effect = lower value 0.973 | S. cerevisiae deletion strains, locus YNL071W, strain lat1, stronger effect = lower value 0.997 | S. cerevisiae deletion strains, locus YNL153C, strain GIM3, stronger effect = lower value 0.973 | S. cerevisiae deletion strains, locus YNL183C, strain NPR1, stronger effect = lower value 0.984 | S. cerevisiae deletion strains, locus YNL209W, strain ssb2, stronger effect = lower value 0.975 | S. cerevisiae deletion strains, locus YNL233W, strain BNI4, stronger effect = lower value 1.01 | S. cerevisiae deletion strains, locus YNL248C, strain rpa49, stronger effect = lower value 0.985 | S. cerevisiae deletion strains, locus YNL250W, strain rad50, stronger effect = lower value 0.963 | S. cerevisiae deletion strains, locus YNL271C, strain bni1, stronger effect = lower value 0.978 | S. cerevisiae deletion strains, locus YNL298W, strain CLA4, stronger effect = lower value 0.991 | S. cerevisiae deletion strains, locus YNL307C, strain MCK1, stronger effect = lower value 1 | S. cerevisiae deletion strains, locus YNL322C, strain KRE1 (second series), stronger effect = lower value 0.965 | S. cerevisiae deletion strains, locus YNR049C, strain mso1, stronger effect = lower value 0.987 | S. cerevisiae deletion strains, locus YNR052C, strain pop2, stronger effect = lower value 0.968 | S. cerevisiae deletion strains, locus YOL006C, strain TOP1, stronger effect = lower value 1.14 | S. cerevisiae deletion strains, locus YOL012C, strain htz1 1.39 | S. cerevisiae deletion strains, locus YOL147C, strain pex11, stronger effect = lower value 0.98 | S. cerevisiae deletion strains, locus YOR001W, strain rrp6, stronger effect = lower value 1 | S. cerevisiae deletion strains, locus YOR061W, strain CKA2, stronger effect = lower value 1.01 | S. cerevisiae deletion strains, locus YOR069W, strain VPS5, stronger effect = lower value 1.01 | S. cerevisiae deletion strains, locus YOR070C, strain gyp1, stronger effect = lower value 0.991 | S. cerevisiae deletion strains, locus YOR080W, strain dia2, stronger effect = lower value 0.998 | S. cerevisiae deletion strains, locus YOR083W, strain WHI5, stronger effect = lower value 1 | S. cerevisiae deletion strains, locus YOR106W, strain vam3, stronger effect = lower value 0.993 | S. cerevisiae deletion strains, locus YOR136W, strain idh2, stronger effect = lower value 0.994 | S. cerevisiae deletion strains, locus YOR144C, strain elg1, stronger effect = lower value 0.994 | S. cerevisiae deletion strains, locus YOR184W, strain ser1, stronger effect = lower value 1.02 | S. cerevisiae deletion strains, locus YOR231W, strain MKK1, stronger effect = lower value 1.01 | S. cerevisiae deletion strains, locus YOR265W, strain rbl2, stronger effect = lower value 0.996 | S. cerevisiae deletion strains, locus YOR270C, strain vph1, stronger effect = lower value 1.05 | S. cerevisiae deletion strains, locus YOR290C, strain snf2, stronger effect = lower value 0.989 | S. cerevisiae deletion strains, locus YOR316C, strain cot1, stronger effect = lower value 0.993 | S. cerevisiae deletion strains, locus YPL051W, strain arl3, stronger effect = lower value 1 | S. cerevisiae deletion strains, locus YPL078C, strain atp4, stronger effect = lower value 1.01 | S. cerevisiae deletion strains, locus YPL106C, strain sse1, stronger effect = lower value 0.961 | S. cerevisiae deletion strains, locus YPL240C, strain hsp82, stronger effect = lower value 0.988 | S. cerevisiae deletion strains, locus YPL241C, strain CIN2, stronger effect = lower value 0.992 | S. cerevisiae deletion strains, locus YPL256C, strain CLN2, stronger effect = lower value 1.03 | S. cerevisiae deletion strains, locus YPR119W, strain clb2, stronger effect = lower value 0.984 | S. cerevisiae deletion strains, locus YPR141C, strain kar3, stronger effect = lower value 0.971 | S. cerevisiae deletion strains, locus YPR163C, strain tif3, stronger effect = lower value 1 | S. cerevisiae deletion strains, locus YPR167C, strain met16, stronger effect = lower value 0.982 | S. cerevisiae deletion strains, strain wtn01, stronger effect = lower value 1.01 | S. cerevisiae strains, strain wild type, stronger effect = lower value 1.02
